PubChem BioAssay (NCATS)
Inconclusive results are not listed. Unmarked numbers belong to inactive results. The call rests on the fitted dose curve; in most records, active means well fitted curve in either direction with a large enough effect (not every such curve was filed as active); inconclusive means small, poorly fitted or top-dose-only effect, or another doubt; inactive means flat fitted curve, though single readings scatter.

Assay: NFAT Signaling Pathway (AID 444);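 further: carbachol stimulus at about its EC50 of 1 µM final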
Conditions: Jurkat NFAT-bla M1, carbachol, beta-lactamase ratio, 5 h; at 7.69 µM (top of the series) unless noted
Outline: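 Jurkat cells with NFAT-driven β-lactamase reporter and co-expressed M1 receptor, stimulated with carbachol (final 1 uM, ~EC50), compound titration, 5 h at 37 °C. CCF4 loaded 1 h at RT; 460/530 nm ratio gave %activity and AC50.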
On the % scale 0 is the no-effect control and ±100 the full control effect.

Row | Compound | activity change, negative = inhibition
1 | O=S(=O)(O)CCCc1cccc2ccccc12 | 3.52%
2 | CC(C)(Oc1ccc(-c2cccc3ccccc23)cc1)C(=O)O | -8.87%
3 | O=[N+]([O-])c1cc(Cc2cc([N+](=O)[O-])c3cccnc3c2O)c(O)c2ncccc12 | -16.4%
4 | O[C@@H](COc1cccc2ccccc12)CN1CCOCC1 | 4.33%
5 | FC(F)(F)c1nc(SCc2ccc(Cl)cc2)n[nH]1 | -9.79%
6 | O=C1c2ccccc2-c2ccc(NC(=O)[C@H]3CCCC[C@@H]3C(=O)O)cc21 | 13.7%
7 | CCOC(=O)C1=C(C)NC(=O)N[C@@H]1c1coc2cc(C)cc(C)c2c1=O | 17.5%
8 | OCCCSCCO | 7.44%
9 | CC1=N[C@@](C)(COC(=O)[C@]2(C)N[C@](C)(CO)CO2)COC1=O | 9.08%
10 | NCC[C@H](N)C(=O)O | 8.74%
11 | O=S(=O)(c1ccccc1)N1CN2CN(C1)CN(S(=O)(=O)c1ccccc1)C2 | -4.88%
12 | NC(=O)Nc1n[nH]c(-c2ccccc2)n1 | -3.57%
13 | C[C@@]1(C(=O)O)CCC[C@@H]1C(=O)O | 5.02%
14 | CCOC(=O)C(C)(C)[C@H](O)C(C)C | 6.94%
15 | N=C(N)[C@H](N=Nc1ccccc1)C(N)=O | 1.62%
16 | O=C(Cn1ccc(=O)[nH]c1=O)Nc1ccc(C(=O)O)c(O)c1 | 18.3%
17 | N[C@@H](Cc1c[nH]c2ccc([N+](=O)[O-])cc12)C(=O)O | -4.18%
18 | Nc1nc(-c2cccc([N+](=O)[O-])c2)cc(-c2cc(-c3cccc([N+](=O)[O-])c3)nc(N)n2)n1 | 6.8%
19 | O=C(O)CC[C@@]1(c2ccccc2)NC(=O)NC1=O | 8.48%
20 | NS(=O)(=O)c1ccc(N=Nc2ccc(O)c(C(=O)O)c2)cc1 | -4.82%

Row | Compound | activity change, negative = inhibition
21 | N=C(N)SCCSC(=N)N | -2.2%
22 | Cc1c(C(=O)O)nc(/C=C\C(=O)O)[nH]c1=O | 3.17%
23 | O=C(Nc1ccc2ncccc2c1)Nc1ccc2ncccc2c1 | 21.4%
24 | Cc1ccc(S(=O)(=O)Oc2cc(S(=O)(=O)O)cc3cc(S(=O)(=O)O)cc(N)c23)cc1 | 1.61%
25 | COc1ccc(NC(=S)Nc2ccccc2)cc1 | 6.45%
26 | Cn1cnc([N+](=O)[O-])c1Sc1nc(N)nc2c1ncn2Cc1ccccc1 | -1.11%
27 | N=C(N)SCc1cc(Cl)cc(Cl)c1O | 5.42%
28 | C[C@@](N)(/C=C\c1ccccc1)C(=O)O | 12%
29 | O=C(O)C1(Nc2ccc(Cl)cc2)CCCC1 | 7.56%
30 | NS(=O)(=O)c1ccc(N=C2C(=O)Nc3ccccc32)cc1 | 4.31%
31 | COCCn1c(=O)c(-c2cc(F)cc(F)c2)nc2cnc(Oc3ccccc3)nc21 | -3.81%
32 | O=C(O)C(Sc1ccc(Cl)cc1)Sc1ccc(Cl)cc1 | -19.6%
33 | N=c1nc(N)nc(N)n1-c1ccc(S(N)(=O)=O)cc1 | 9.5%
34 | CN(C)Cc1ccc(O)c(CN(C)C)n1 | 4.31%
35 | COC(=O)[C@]1(C)CCC(c2ccc(C)cc2)=C(CC(=O)O)C1 | -1.89%
36 | Cc1cc(CN2CCCCC2)c(O)c(CN2CCCCC2)c1 | -21.4%
37 | CCO[P@]1(=O)OC[C@@H]2O[C@H](n3cnc4c(N)ncnc43)[C@H](O)[C@@H]2O1 | 4.19%
38 | O=C(NCCO)c1ccc(Cl)cc1 | 9.91%
39 | C/C(=N/S(=O)(=O)c1ccc(Cl)c(Cl)c1)OCC(C)(C)C | 20%

Assay: Stat Signaling Pathway (AID 446);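 further: ME-180 cervical cancer cells given 40 pM IL-6 alongside compound; SIE-controlled beta-lactamase reporter measured as 460/530 nm FRET emission ratio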
Conditions: ME-180 SIE beta-lactamase reporter, IL-6 stimulated, 5 h; at 7.69 µM (top of the series) unless noted
Outline: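 ME-180 SIE-bla cells; overnight plating; cpd + IL-6 40 pM, 5 h, 37 C; LiveBLAzer 2.5 h RT; 460/530 nm emission ratio. Normalized to 300 pM IL-6 and 125 nM JAK inhibitor controls.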

Row | Compound | activity, negative = inhibition
40 | O=S(=O)(O)CCCc1cccc2ccccc12 | 1.1%
41 | CC(C)(Oc1ccc(-c2cccc3ccccc23)cc1)C(=O)O | 1.48%
42 | O=[N+]([O-])c1cc(Cc2cc([N+](=O)[O-])c3cccnc3c2O)c(O)c2ncccc12 | -1.87%
43 | O[C@@H](COc1cccc2ccccc12)CN1CCOCC1 | 3.7%
44 | FC(F)(F)c1nc(SCc2ccc(Cl)cc2)n[nH]1 | -0.49%
45 | O=C1c2ccccc2-c2ccc(NC(=O)[C@H]3CCCC[C@@H]3C(=O)O)cc21 | 1.55%
46 | CCOC(=O)C1=C(C)NC(=O)N[C@@H]1c1coc2cc(C)cc(C)c2c1=O | -5.6%
47 | OCCCSCCO | -0.432%
48 | CC1=N[C@@](C)(COC(=O)[C@]2(C)N[C@](C)(CO)CO2)COC1=O | 6.3%
49 | NCC[C@H](N)C(=O)O | -3.44%
50 | O=S(=O)(c1ccccc1)N1CN2CN(C1)CN(S(=O)(=O)c1ccccc1)C2 | -0.275%
51 | NC(=O)Nc1n[nH]c(-c2ccccc2)n1 | 2.91%
52 | C[C@@]1(C(=O)O)CCC[C@@H]1C(=O)O | 2.41%
53 | CCOC(=O)C(C)(C)[C@H](O)C(C)C | -3.53%
54 | N=C(N)[C@H](N=Nc1ccccc1)C(N)=O | 1.3%
55 | O=C(Cn1ccc(=O)[nH]c1=O)Nc1ccc(C(=O)O)c(O)c1 | 2.74%
56 | N[C@@H](Cc1c[nH]c2ccc([N+](=O)[O-])cc12)C(=O)O | 3.4%
57 | Nc1nc(-c2cccc([N+](=O)[O-])c2)cc(-c2cc(-c3cccc([N+](=O)[O-])c3)nc(N)n2)n1 | 3.52%
58 | O=C(O)CC[C@@]1(c2ccccc2)NC(=O)NC1=O | 2.02%
59 | NS(=O)(=O)c1ccc(N=Nc2ccc(O)c(C(=O)O)c2)cc1 | -2.97%

Row | Compound | activity, negative = inhibition
60 | N=C(N)SCCSC(=N)N | 12.3%
61 | Cc1c(C(=O)O)nc(/C=C\C(=O)O)[nH]c1=O | 21.1%
62 | O=C(Nc1ccc2ncccc2c1)Nc1ccc2ncccc2c1 | -14.3%
63 | Cc1ccc(S(=O)(=O)Oc2cc(S(=O)(=O)O)cc3cc(S(=O)(=O)O)cc(N)c23)cc1 | 11.7%
64 | COc1ccc(NC(=S)Nc2ccccc2)cc1 | 10.3%
65 | Cn1cnc([N+](=O)[O-])c1Sc1nc(N)nc2c1ncn2Cc1ccccc1 | 1.04%
66 | N=C(N)SCc1cc(Cl)cc(Cl)c1O | 2.98%
67 | C[C@@](N)(/C=C\c1ccccc1)C(=O)O | -3.44%
68 | O=C(O)C1(Nc2ccc(Cl)cc2)CCCC1 | 5.72%
69 | NS(=O)(=O)c1ccc(N=C2C(=O)Nc3ccccc32)cc1 | 4.23%
70 | COCCn1c(=O)c(-c2cc(F)cc(F)c2)nc2cnc(Oc3ccccc3)nc21 | 0.0611%
71 | O=C(O)C(Sc1ccc(Cl)cc1)Sc1ccc(Cl)cc1 | -29.3%
72 | N=c1nc(N)nc(N)n1-c1ccc(S(N)(=O)=O)cc1 | 6.13%
73 | CN(C)Cc1ccc(O)c(CN(C)C)n1 | 0.249%
74 | COC(=O)[C@]1(C)CCC(c2ccc(C)cc2)=C(CC(=O)O)C1 | 2.79%
75 | Cc1cc(CN2CCCCC2)c(O)c(CN2CCCCC2)c1 | -1.32%
76 | CCO[P@]1(=O)OC[C@@H]2O[C@H](n3cnc4c(N)ncnc43)[C@H](O)[C@@H]2O1 | -5.06%
77 | O=C(NCCO)c1ccc(Cl)cc1 | 15.2%
78 | C/C(=N/S(=O)(=O)c1ccc(Cl)c(Cl)c1)OCC(C)(C)C | 1.9%
